Assay results taken from PubChem BioAssay AID743286 (National Center for Advancing Translational Sciences (NCATS), 2014).
Out of some 1,100 compounds screened, about 340 (31%) were called active. About 40% were inconclusive and are not listed. The call rests on the fitted dose curve; in most records, active means well fitted inhibition curve with a large enough effect; inconclusive means small, poorly fitted or top-dose-only effect; inactive means flat fitted curve, though single readings scatter. Only a sample is shown. Entries that show only a call come without a potency.

Biological target: Phosphatidylinositol 5-phosphate 4-kinase type-2 alpha (Homo sapiens) (UniProt P48426)
Sequence (P48426 whole entry, looked up): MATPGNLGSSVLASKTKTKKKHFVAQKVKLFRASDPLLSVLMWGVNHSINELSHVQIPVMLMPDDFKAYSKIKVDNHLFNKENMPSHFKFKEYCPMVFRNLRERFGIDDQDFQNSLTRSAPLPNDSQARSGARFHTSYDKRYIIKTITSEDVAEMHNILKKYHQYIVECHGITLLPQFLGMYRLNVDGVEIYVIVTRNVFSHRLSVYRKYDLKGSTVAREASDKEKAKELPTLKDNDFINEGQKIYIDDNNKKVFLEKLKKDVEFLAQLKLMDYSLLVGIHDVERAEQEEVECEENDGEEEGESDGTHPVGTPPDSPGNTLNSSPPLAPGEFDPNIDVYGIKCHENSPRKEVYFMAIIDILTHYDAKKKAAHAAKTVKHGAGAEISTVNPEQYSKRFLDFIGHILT
Test: qHTS for Inhibitors of PI5P4K: Confirmation in Primary Assay; further: nearly all actives have a fitted effect of over 65% in size
Details: PI5P4Kalpha enzyme, ADP-Glo luminescence, 60 min; series mostly up to 76.9 µM
Procedure, shortened: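 ADP-Glo luminescence end-point quantifies ADP from 60-min room-temperature turnover of PI5P by PI5P4Kα. ATP 5 µM final; buffer 0.038 M HEPES pH 7.4, 0.28 mM EGTA, 0.1% CHAPS, 5% DMSO.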
Potency means the concentration at half of the fitted maximal effect.

SMILES | Potency
COc1ccccc1CNc1nc(NCc2cccc(OC)c2OC)c2sccc2n1 | inactive
Cc1ccc(C)c(S(=O)(=O)Nc2ccc3oc(C)c(C(=O)O)c3c2)c1 | 15.8 µM (active)
Cc1c(C(=O)O)sc2ncnc(N3CCCCC3C)c12 (stereo not given) | 10 µM (active)
C[C@H](CO)N1C[C@H](C)[C@@H](CN(C)S(=O)(=O)c2ccc3c(c2)OCCCO3)OCc2cnnn2CCCC1=O | inactive
CCc1ccc(N2CSC3=C(C#N)C(c4cccs4)CC(=O)N3C2)cc1 (stereo not given) | 12.6 µM (active)
O=S1(=O)CC(N2CCSCC2)CN1Cc1cn(Cc2ccc(F)cc2)nn1 (stereo not given) | inactive
COc1ccc(NC(C)=O)cc1NC(=O)CSc1nc2ncccc2[nH]1 | inactive
COc1ccc(OC)c(NC(=O)CN(Cc2ccc(F)cc2)C2CCCCC2)c1 | inactive
COc1ccc(S(=O)(=O)N2CCN(C(=O)c3cc4c(s3)CCC4)CC2)cc1 | 7.08 µM (active)
CCc1ccccc1N1CSC2=C(C#N)C(c3ccccc3F)CC(=O)N2C1 (stereo not given) | 14.1 µM (active)
COc1cc(CNc2ccc(N3CCCC3)cc2)cc(Cl)c1OC | inactive
c1cc2c(cc1C1=NNC(=NC3CC3)SC1)OCCO2 | 28.2 µM (active)
CCCCNC(=O)C1(C)CCC(=O)N1c1cc(C(C)(C)C)nn1C (stereo not given) | inactive
COCCn1nnnc1C(c1cc2cc(OC)c(OC)cc2[nH]c1=O)N1CCN(c2ccc(O)cc2)CC1 (stereo not given) | inactive
O=C(NCC1CCCCC1)c1cccc([N+](=O)[O-])c1 | inactive
NS(=O)(=O)c1ccc2c(c1)C1C=CCC1C(C1CC=CCC1)N2 (stereo not given) | 28.2 µM (active)
CC(C)c1ccc(CNc2nc(NCC3CC3)nc3ccsc23)cc1 | inactive
CCCn1c(N)c(N(CCOC)C(=O)c2cc(-c3ccco3)nc3ccccc23)c(=O)[nH]c1=O | inactive
NS(=O)(=O)c1ccc(CCNC(=O)c2ccc3nccnc3c2)cc1 | 14.1 µM (active)
O=S(=O)(c1ccccc1)c1nc(-c2ccco2)oc1N1CCCCCC1 | inactive
Cc1cc(NC(=O)CN2CCN(C)CC2)no1 | inactive
CCOc1ccccc1N1CSC2=C(C#N)C(c3c(OC)ccc4ccccc34)CC(=O)N2C1 (stereo not given) | 20 µM (active)
COC(=O)CNC(=O)C1Cc2ccccc2CN1S(=O)(=O)c1cccs1 (stereo not given) | inactive
Cc1ccc(-c2csc3ncnc(NCCC(=O)O)c23)cc1C | 14.1 µM (active)
CC[C@]12c3[nH]c4cc(-c5ccco5)ccc4c3CCN1C(=O)[C@@H](CC(=O)NCCC1=CCCCC1)C[C@@H]2C(=O)N1CCN(C(=O)c2ccco2)CC1 | inactive
CCCCCCNC(=O)c1cc(-c2ccco2)nc2ccccc12 | 7.08 µM (active)
CCS(=O)(=O)Nc1ccc(-c2nc3cccnc3s2)cc1 | 22.4 µM (active)
Cc1csc(NC(=O)c2cc(-c3ccco3)nc3ccccc23)n1 | 10 µM (active)
O=C(NCCCCc1ccccc1)c1cccc(NC(=O)C2CC2)c1 | inactive
N#Cc1c(SCC(=O)Nc2nc3ccccc3s2)sc2c(O)cc(=O)[nH]c12 | 6.31 µM (active)
